Measured values reported in PubChem BioAssay AID595 (National Center for Advancing Translational Sciences (NCATS), 2007).
Among all 71,000 compounds or so, about 310 (0.44%) were called active. Roughly 5% stayed inconclusive and do not appear here. Calls come from the whole dose curve; as a rule, active = well fitted curve in either direction with a large enough effect; inconclusive = small, poorly fitted or top-dose-only effect, or another doubt; inactive = flat fitted curve, though single readings scatter. The sample as a whole holds a higher share of actives than the screen did.

System: Hsp90 C-terminal peptide / TPR2A (Hop) interaction, human
Test: qHTS Assay for Disrupters of an Hsp90 Co-Chaperone Interaction
Details: AlphaScreen TPR2A-His6 binding biotin-Hsp90 C-terminal peptide; series mostly up to 57 µM
Text: NIH Chemical Genomics Center [NCGC]
NIH Molecular Libraries Screening Centers Network [MLSCN]
Hsp90 (heat shock protein 90) is the essential molecular chaperone and it accounts for 1-2% of all cytosolic proteins and is critical for the activity of diverse cellular proteins that are involved in a variety of cellular processes, including development, cell cycle, and steroid hormone signaling. Its client proteins include signaling kinases such as IGF1R, Akt, v-Src, Raf-1; regulators of cell survival such as Bcr-Abl; and transcription factors such as mutated p53, estrogen and progesterone receptors. Hsp90 has emerged as an important target for cancer treatment due to its essential role in maintaining transformation and regulating the function of oncogenic signaling proteins.
The in vivo function of Hsp90 is regulated by the binding and hydrolysis of ATP at its N-terminal. Geldanamycin binds to ATP site and inhibit Hsp90 function. Geldanamycin and its analogues are under clinical trials in cancer patients.
This domain contains the binding site for tetratricopeptide repeat (TPR) domains on HOP (Hsp Organizing Protein). TPR is a structural motif used by a significant number of cochaperones by which the in vivo function of Hsp90 is regulated. TPR2A on HOP binds specifically to MEEVD motif of the C-terminal of Hsp90.
A homogeneous AlphaScreen is developed to assess the interaction between TPR2A and MEEVD motif of the C-terminal of Hsp90 by using the isolated TPR2A domain and a synthesized 20mer Hsp90 C terminal peptide. AlphaScreen is two bead-based proximity-dependent chemical energy transfer luminescent assay platform. TPR2A-His-6 and biotinylated Hsp90 C terminal peptide will bring streptavidin donor beads and nickel chelate acceptor beads to a proximity range (less than 200 nm), and subsequently lead a chemical luminescent reaction upon exciting donor beads with 680 nm laser. Inhibition of TPR2A and MEEVD motif interaction by small molecules could attenuate or abolish this chemical luminescent reaction.
Counter screening: Biotinylated-His-6 (PerkinElmer) can be utilized as a counter screen, as it serves as a linker to bring streptavidin beads and nickel chelate beads together. The counter screen can exclude alpha screen platform false positives due to small molecules being metal chelators, biotin analogues and imidazole analogues, or due to interfering with oxygen release from donor beads. Such an assay should be utilized to qualify any activity observed in this screen.
NCGC Assay Protocol Summary:
The assay was performed on 1536-well white plate (untreated solid bottom). Liquids were dispensed by 1536-well plate washer (Kalypsys, San Diego, CA). Plates were read on EnVision (PerkinElmer, Boston, MA).TPR2A-His6 was produced using a bacteria expression system and purified using a well developed method (Ghosh et al., 2000). Hsp90 C terminal 20-mer peptide with or without an N-terminal biotin group are synthesized using automated solid phase synthesis by the Yale Keck facility. The composition of assay buffer was (in mM) 25 HEPES, 100 KCl, 2 MgCl2 and 2 DTT; 0.1% BSA and 0.01% Tween-20. TPR2A-His6 binding to biotin-Hsp90 will bring streptavidin donor beads and nickel chelate acceptor beads (PerkinElmer) together and can be measured by Alpha reading by EnVision (PerkinElmer). Free Hsp90 blocks biotin-Hsp90 binding to TPR2 and serves as a positive control in the current asssay.
The assay was performed at room temperature. All compounds were screened as titrations from […] to 46 uM final concentration. The assay was performed in 1536-well format plates (untreated white solid bottom, Corning Inc.) as follows:
Sequence,Parameter,Value,Description
1,Reagent,3 uL TPR2A-His6,Final concentration was 5nM
2,Compound,23 nL,Final titration was from 0.7 nM to 46 uM
3,Time,15 minutes,Room temperature
4,Reagent,1 uL biotin-Hsp90,With and without free Hsp90. Final concentration was 10 nM for biotin-Hsp90 and 10uM for free Hsp90.
5,Time,1 hour,Room temperature
[…]
% is set by controls: 0 for no effect and ±100 for the full control effect.

Activity change, negative = inhibition, inactive:
C#CCCCCCCCCCCCCCCCC(=O)O
Nc1ccc2c3c(cccc13)C(=O)NC2=O
c1ccc2sc(SCCSc3nc4ccccc4s3)nc2c1 2.87% [at 11 µM]
CC1=C(C(=O)Nc2ccc(Cl)cc2)C(c2ccco2)NC(=O)N1 (stereo not drawn)
Cn1c(=O)c(-c2ccccc2)nc2cnc(N3CCNCC3)nc21
Cn1cccc1C(=O)N1CCC[C@@]2(CCN(Cc3nccs3)C2)C1
COc1ccc(C[C@H](N)C(=O)N[C@@H]2[C@H](O)[C@H](n3cnc4c(N(C)C)ncnc43)O[C@@H]2CO)cc1 -4.16% [at 26 µM]
CCCCN(CCCC)C(=O)CCS(=O)(=O)c1ccc2c(c1)n(C)c(=O)c(=O)n2C
Nc1nc2c(ncn2[C@H]2CC[C@@H](CO)O2)c(=O)n1C(=O)c1ccccc1 -4.52% [at 11 µM]
COc1ccc(CC(=O)Nc2ccc3c(c2)CCC3)cc1S(=O)(=O)N1CCOCC1
Fc1cccc(/C=N\N=C/c2cccc(F)c2)c1
CS(=O)(=O)N1CCC2(CC1)CN(Cc1ccccc1)C2
CC1=C(C(=O)Nc2ccccc2)C(c2cccs2)C(C#N)=C(SCC#N)N1 (stereo not drawn)
O=C(c1cccnc1NCc1ccccc1)N1CCOCC1
COC(=O)C(CC(=O)Nc1cc(C)ccc1C)Nc1ccccc1OC (stereo not drawn)
CCOC(=O)N1CCN(C(=O)c2cc3c(ccc4ccccc43)oc2=O)CC1
Cc1cc(Cl)ccc1N1C(=O)CC(SCCC(=O)O)C1=O (stereo not drawn)
Cc1cnc(CNc2nc(-c3cccnc3)nc3ccccc23)cn1
Oc1cc2c(cc1O)CN(C(=S)NCCc1ccc(Cl)cc1)CCC2
Cc1n[nH]c(C)c1S(=O)(=O)N1CCCC(C(=O)NCC2COc3ccccc3O2)C1 (stereo not drawn)
Oc1ccc(O)c2c(O)cccc12
Cc1cc(Cl)ccc1OCC(=O)Oc1c(Cl)c(Cl)c(Cl)c(Cl)c1Cl 0.356% [at 11 µM]
O=C(O)C1CCN(c2ncnc3ccc(-c4ccccc4C(F)(F)F)cc23)CC1
Clc1ccc(C(c2ccc(Cl)cc2)n2cc[n+](C[C@@H](OCc3ccc(Cl)cc3Cl)c3ccc(Cl)cc3Cl)c2)cc1
Cc1ccnc(NC(=O)c2ccc(NC(=O)c3ccco3)cc2)c1
CC(C)NC(=O)N1CC[C@@]2(CCCN(C(=O)c3ccco3)C2)C1
Cc1c(NC(=O)c2cccnc2)c(=O)n(-c2ccccc2)n1C
COc1ccc(OC)c([C@H](O)CNC(=O)CN)c1 -3.33% [at 26 µM]
OC(COc1ccc2ccccc2c1)CN1CCOCC1 (stereo not drawn)
CS(=O)(=O)Nc1cccc(-c2cncnc2Nc2ccccc2)c1
COC(=O)N1CCC[C@@]2(CCN(C(=O)NC(C)C)C2)C1
COc1cccc(N(CC(=O)Nc2cccc(F)c2)S(C)(=O)=O)c1
C=CCNC(=O)CCCOc1cccc(C)c1 -6.77% [at 11 µM]
